Assay results reported in PubChem BioAssay AID686978 (National Center for Advancing Translational Sciences (NCATS), 2013).
Where “and” joins values, the source holds several entries; their conditions need not be identical. Equal entries are not always repeated. About 64,000 (15%) of roughly 420,000 compounds were called active. Inconclusive results (about 27%) are left out. Calls follow the shape of the dose curve; as a rule, active = well fitted inhibition curve with a large enough effect; inconclusive = small, poorly fitted or top-dose-only effect; inactive = flat fitted curve, though single readings scatter. Not all results are given here. Entries that show only a call come without a potency.

assay: qHTS for Inhibitors of human tyrosyl-DNA phosphodiesterase 1 (TDP1): qHTS in cells in absence of CPT; conditions: DT40 Tdp1-/- hTDP1 cells, no CPT, ATP luminescence, 48 h; activity change, negative = growth inhibition: at 46.2 µM (top of the series); also: nearly all actives have a fitted effect of over 55% in size
How it was run: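 Readout: luminescence from CellTiter-Glo after 30 min in the dark at RT. Cells: DT40 Tdp1-/- with stable hTDP1, 400/well. Exposure: compounds alone, ≥48 hr, 37 °C.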
Potency is read from the fitted curve at half-maximal effect.

Row | SMILES | Potency
1 | CC[C@]1(O)C[C@@H]2CN(CCc3c([nH]c4ccccc34)[C@@](C(=O)OC)(c3cc4c(cc3OC)N(C)[C@H]3[C@@](O)(C(=O)OC)[C@H](OC(C)=O)[C@]5(CC)C=CCN6CC[C@]43[C@@H]65)C2)C1 | 51.7 nM (active) and 59.6 nM (active) and 82 nM (active)
2 | CC(=O)Nc1cccc(OCC(=O)/C=C2\N(C)c3ccccc3C2(C)C)c1 | 7.31 µM (active)
3 | Cc1ccc(Cc2cnc(N)s2)o1 | inactive
4 | CCOC(=O)c1c(N)n(-c2cccc(C)c2C)c2nc3ccccc3nc12 | inactive
5 | O=c1[nH]cnc(O)c1C(c1ccc(F)cc1)c1c(O)nc[nH]c1=O | inactive
6 | CC1=CC(=C(C#N)c2nc3ccccc3s2)C=C(C)N1c1ccc(F)cc1F | 18.4 µM (active)
7 | COc1ccccc1-n1c(CNC(=O)c2ccccc2)nnc1SCC(=O)Nc1nnc(C)s1 | inactive
8 | Cc1ccc2[nH]c(=O)c(CC=C(Cl)Cl)c(C)c2c1 | inactive
9 | CCc1nc2ccc(C(=O)Nc3ccc(OC)c(OC)c3)cn2c1N(C)C(=O)c1cccc(OC)c1 | inactive
10 | CC(=O)c1c(OCC(=O)N(C)C2CCCCC2)ccc2c(C)cc(=O)oc12 | inactive
11 | Cc1ccc(C)c(NC(=O)C2CCCN2C(=O)OC(C)(C)C)c1 (centres undefined) | inactive
12 | CC1(C(=O)NCc2cccc3ccccc23)CCN1Cc1ccc(-c2ccccc2)o1 (centres undefined) | 13 µM (active)
13 | O=S(=O)(NCc1ccc2c(c1)OCO2)c1cccc2nsnc12 | inactive
14 | Cc1ccc(NC(=O)Nc2cccc(C(F)(F)F)c2)nc1 | inactive
15 | COC(=O)/C(C#N)=C/c1occc1C | inactive
16 | CC(NC(=O)CN(C)S(=O)(=O)c1ccc(F)cc1)C1CC2CCC1C2 (centres undefined) | inactive
17 | CC1CC(C)CN(c2oc(-c3ccc(OCc4ccc(Cl)cc4)cc3)nc2C#N)C1 (centres undefined) | inactive
18 | COCCCn1c(SCC(=O)Nc2ccccc2)nnc1-c1ccncc1 | inactive
19 | Brc1ccc(CN2CC[C@H]3C=CCc4cccc(c43)C2)cc1 | 15.8 µM (active) and 20.6 µM (active)
20 | O=C(Nc1ccc2c(c1)[C@@H]1C[C@@H](CC(=O)N3CCCCC3)O[C@@H](CO)[C@@H]1O2)NC1CCCCC1 | inactive
21 | COc1cccc(C(O)Cc2nc3ccccc3n2C)c1OC (centres undefined) | inactive
22 | O=C(O)CCn1cc(/C=C/C(=O)c2ccc(Cl)cc2)c(-c2cccc(Br)c2)n1 | 23.1 µM (active)
23 | CC1CCN(S(=O)(=O)c2ccc3c(c2)n(C)c(=O)n3C)CC1 | inactive
24 | CC(=O)Nc1ccc(-c2nc3ccccc3o2)cc1 | inactive
25 | O=C(Nc1cccc(C(F)(F)F)c1)c1cnccn1 | inactive
26 | CNC(=S)NNC(=O)c1cccn(Cc2ccccc2)c1=O | inactive

Row | SMILES | Potency
27 | Cc1cc(=O)n2nc(N3CCC(C(=O)Nc4c(F)c(F)c(F)c(F)c4F)CC3)sc2n1 | inactive
28 | Cn1cc(-c2ccccc2)cc(C#N)c1=O | inactive
29 | Cc1ccc(Oc2ccc3c(c2)C(=O)N(c2cccc4cccnc24)C3=O)cc1 | inactive
30 | CN(C)CCNC(=O)C(C(=O)c1ccccc1)n1ccccc1=O (centres undefined) | inactive
31 | NC(=O)c1ccc(NC(=O)COC(=O)c2ccc([N+](=O)[O-])cc2)cc1 | inactive
32 | Cc1ccc(OCC(=O)Nc2ccc(-c3nnc(-c4ccco4)o3)cc2)cc1 | inactive
33 | O=S(=O)(NCCS(=O)(=O)N1CCN(c2ccccc2)CC1)c1ccc(Cl)cc1 | inactive
34 | Cc1cccc(C)c1OCC(=O)NC(Cc1c[nH]c2ccccc12)C(=O)O (centres undefined) | inactive
35 | Cc1ccc(C2NC(=S)NC3=C2N2CCC3CC2)cc1 (centres undefined) | inactive
36 | COc1ccccc1CNC(=O)[C@@H]1CCCN1C(=O)[C@@H]1Cc2ccccc2CN1C(=O)OC(C)(C)C | 16.4 µM (active)
37 | Cc1noc(C)c1S(=O)(=O)N(C)C[C@H]1Oc2c(NC(=O)Nc3ccc4c(c3)OCO4)cccc2C(=O)N([C@H](C)CO)C[C@@H]1C | inactive
38 | N#Cc1ccc(OCCN2C(=O)NC3(CCSC3)C2=O)cc1 (centres undefined) | inactive
39 | COC(=O)C1=C(Nc2ccc(OC)cc2)C=C(C)C(C(=O)OC)C1c1ccc(C)cc1 (centres undefined) | 16.4 µM (active)
40 | COc1ccc(Nc2ncc3c(n2)CCN(C(=O)OC(C)(C)C)C3)cc1 | 20.6 µM (active)
41 | O=C(c1cccc([N+](=O)[O-])c1)N1CCN(C(=O)c2ccco2)CC1 | inactive
42 | COC(=O)c1c(-c2cccs2)csc1NC(=O)CSc1ncnc2sc(C)c(C)c12 | 20.6 µM (active)
43 | Cn1c(=O)c(=O)n(C)c2cc(S(=O)(=O)NCCN3CCN(c4ccccc4F)CC3)ccc21 | inactive
44 | Cc1ccc(S(=O)(=O)CCC(=O)OCC(=O)NCCc2ccc(S(N)(=O)=O)cc2)cc1 | inactive
45 | O=C(NN1C(=O)C2C3C=CC(O3)C2C1=O)c1ccccc1 (centres undefined) | inactive
46 | CC(=O)Nc1ccc(CC#N)cc1 | inactive
47 | CCC(c1nnnn1Cc1ccco1)N(Cc1cc2cc(OC)ccc2[nH]c1=O)C1CCCCC1 (centres undefined) | 23.1 µM (active)
48 | Cc1ccc2c(c1)C(O)(CC(=O)c1cccc(-n3cccc3)c1)C(=O)N2 (centres undefined) | inactive
49 | COc1ccc(N2CCN(C(=O)COc3ccc4c(C)cc(=O)oc4c3)CC2)cc1 | inactive
50 | CC1CCN(C(=O)c2ccccc2NC(=O)Cc2ccccc2)CC1 | inactive
51 | COc1ccccc1C(=O)CSc1cccc[n+]1[O-] | inactive
52 | C/C(=C\C(=O)c1ccc(Br)cc1)N1CCCCC1 | inactive

Row | SMILES | Potency
53 | CCCCn1nnnc1C(c1ccccc1)N1CCN(c2ccccc2OC)CC1 (centres undefined) | 20.6 µM (active)
54 | Cc1ccccc1C1=N/C(=C/c2cccnc2)C(=O)O1 | inactive
55 | O=C(NC(=S)Nc1ccc(Br)cc1F)C1CCCCC1 | inactive
56 | COc1ccccc1-c1cc(C(F)(F)F)nc(S(=O)(=O)CCCC(=O)Nc2ccc(F)cc2F)n1 | 3.66 µM (active)
57 | Cc1ccsc1C(=O)OCC(=O)Nc1cccc(F)c1 | inactive
58 | Cc1cccc(C(=O)OCC(=O)Nc2ccc(F)cc2)c1 | inactive
59 | CCOC(=O)C1CCN(c2csc3ccc(C)cc3c2=O)CC1 | inactive
60 | Cc1ccc(OCC(=O)Nc2ccc(S(=O)(=O)Nc3ccccn3)cc2)cc1 | inactive
61 | CSc1nc(Nc2ccc(F)cc2)cc(-c2ccccc2)n1 | 23.1 µM (active)
62 | Cc1ccc(C(=O)N/C(=C\c2ccc(F)cc2)C(=O)NCCN2CCOCC2)cc1 | inactive
63 | COc1ccc(CCNc2cc(N3CCN(C(=O)c4ccccc4OC)CC3)ccc2[N+](=O)[O-])cc1OC | 9.2 µM (active)
64 | COc1ccc(NC(=O)CC2C(=O)OCC3CCCCN32)cc1Cl (centres undefined) | inactive
65 | COC(=O)CSc1nc(C2CC2)nc2ccccc12 | inactive
66 | OC1CN=C2Sc3ccccc3N2C1 (centres undefined) | inactive
67 | COc1ccc(S(=O)(=O)N2CCC(C(=O)NCCC(=O)Nc3ccccc3OC)CC2)cc1 | inactive
68 | CC(=O)Nc1ccc(Oc2ccc3c(c2)C(=O)NC3=O)cc1 | inactive
69 | O=C(Nc1cnccn1)c1cccnc1 | inactive
70 | Cc1ccc(NC(=O)C(C)Sc2nnc(C3CC3)n2C2CC2)cc1S(=O)(=O)N1CCOCC1 (centres undefined) | inactive
71 | CN(C)S(=O)(=O)c1cccc(NC(=O)COC(=O)C2(c3ccccc3F)CCCC2)c1 | 13 µM (active)
72 | COc1cccc(NC(=O)CCNS(=O)(=O)c2ccc3c(c2)oc(=O)n3C)c1 | inactive
73 | CCOc1ccccc1NC(=O)C1CCCN(S(=O)(=O)c2cn(C)cn2)C1 (centres undefined) | inactive
74 | CCOC(=O)Cc1ccc(NC(=O)Nc2c[nH]c(=O)[nH]c2=O)cc1 | inactive
75 | C/C(=C\C(=O)c1ccccc1)Nc1cccc(O)c1 | inactive
76 | CCN1CCC2(CC1)N=C(c1ccc(F)cc1)C(=S)N2C(=O)c1ccc(C)cc1 | 5.8 µM (active)
77 | COc1ccc(CCNC(=O)C2CCN(c3nn4c(=O)cc(C)nc4s3)CC2)cc1OC | inactive
78 | Cc1cc(NC(=O)[C@H](C)NC(=O)c2ccco2)ccc1Br | inactive

Row | SMILES | Potency
79 | CC(NC(=O)COC(=O)CCC(=O)c1ccc(Cl)cc1)c1ccccc1 (centres undefined) | inactive
80 | CCC1=NN2C(=N)/C(=C/c3cc(C)n(-c4ccccc4)c3C)C(=O)N=C2S1 | inactive
81 | CCC(C)NC(=O)Cn1nc(C(F)(F)F)c2c1CCC2 (centres undefined) | inactive
82 | O=C(NCC1CCCO1)c1ccc2ccccc2n1 (centres undefined) | inactive
83 | Cc1cc(C)cc(N)c1 | inactive
84 | Cc1cc(NC(=O)c2cc3ccccc3o2)no1 | inactive
85 | Cc1cc(C(=O)NNS(=O)(=O)c2ccccc2C(F)(F)F)nn1C(C)(C)C | inactive
86 | O=C(O)c1cc(S(=O)(=O)NC2CCCc3ccccc32)ccc1O (centres undefined) | inactive
87 | O=C(N/N=C/c1ccco1)c1ccc(C(=O)N/N=C/c2ccco2)o1 | inactive
88 | COC(=O)c1ccc(N(CC(=O)NC2CCCC2)C(=O)CNC(=O)c2ccco2)cc1 | inactive
89 | CCOc1ccc(N(C(=O)c2snc(C(N)=O)c2N)C(C(=O)NCC2CCCO2)c2c[nH]c3ccccc23)cc1 (centres undefined) | 3.66 µM (active)
90 | O=C(COC(=O)c1c2c(nc3ccccc13)/C(=C\c1cccs1)CCC2)Nc1ccccc1Cl | 13 µM (active)
91 | CC1=C(C)CC(C(=O)NNC(=O)c2csc3c2CCC(C(C)(C)C)C3)C(C(=O)O)C1 (centres undefined) | inactive
92 | COc1cccc(OC)c1C(=O)N1CCN(Cc2ccccc2F)CC1 | inactive
93 | CC(C)CNC(=O)C(=O)NCC(c1ccc2c(c1)OCO2)N1CCOCC1 (centres undefined) | inactive
94 | O=C(c1ccco1)n1nc(-c2ccc(Cl)cc2)nc1NCc1ccccc1 | 18.4 µM (active)
95 | Cc1ccccc1C(=O)NC(=S)Nc1ccc(N2CCN(C(=O)c3ccccc3)CC2)cc1 | 10.3 µM (active)
96 | Cc1cc(C(=O)NNC(=O)c2cccc(S(=O)(=O)N3CCOCC3)c2)c2ccccc2n1 | inactive
97 | CCCc1nc2ccccc2n1C(C)C(=O)NC(C)(C)C (centres undefined) | inactive
98 | O=C(Nc1ccc2c(c1)nc1n2CCCCC1)c1cc(S(=O)(=O)N2CCOCC2)ccc1Cl | 14.6 µM (active)
99 | CCCOCC(O)CC(CC)C(=O)NNC(=S)Nc1ccccc1 (centres undefined) | inactive
100 | COc1ccc(OC)c(NC(=O)CC(Cc2ccccc2OC)C(=O)O)c1 (centres undefined) | 11.2 µM (active)
101 | COc1ccc(CC(NC(C)=O)C(=O)NC2CCN(C(=O)c3ccc(OC)c(OC)c3)CC2)cc1OC (centres undefined) | inactive
102 | Cc1nnc(SC(C(=O)Nc2cc(Cl)cc(Cl)c2)c2ccccc2)[nH]c1=O (centres undefined) | inactive
103 | CCOc1ccccc1/C=N/NC(=O)CNC(=O)COc1ccccc1 | inactive
104 | Cc1ccccc1CN1CCNC(=O)C1CC(=O)NCCC1=CCCCC1 (centres undefined) | inactive
